# FLuc modulator: qHTS profiling assay for firefly luciferase inhibitor/activator using purifed enzyme and Km concentrations of substrates (counterscreen for miR-21 project); Luciferin 4-monooxygenase (Photinus pyralis), P08659; purified FLuc, Km substrates, luminescence inhibition; Potency, µM (titrated, usually from 57.5 µM), for inactives: top-dose activity change, negative = inhibition, usual class: inhibitors; 360,000 compounds, 6.9% hits; AID 588342, 2011;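 note: plate controls were vehicle for no effect and reference inhibitor for full effect; nearly all actives have a fitted effect of over 55% in size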
# Target sequence (P08659 whole entry, looked up): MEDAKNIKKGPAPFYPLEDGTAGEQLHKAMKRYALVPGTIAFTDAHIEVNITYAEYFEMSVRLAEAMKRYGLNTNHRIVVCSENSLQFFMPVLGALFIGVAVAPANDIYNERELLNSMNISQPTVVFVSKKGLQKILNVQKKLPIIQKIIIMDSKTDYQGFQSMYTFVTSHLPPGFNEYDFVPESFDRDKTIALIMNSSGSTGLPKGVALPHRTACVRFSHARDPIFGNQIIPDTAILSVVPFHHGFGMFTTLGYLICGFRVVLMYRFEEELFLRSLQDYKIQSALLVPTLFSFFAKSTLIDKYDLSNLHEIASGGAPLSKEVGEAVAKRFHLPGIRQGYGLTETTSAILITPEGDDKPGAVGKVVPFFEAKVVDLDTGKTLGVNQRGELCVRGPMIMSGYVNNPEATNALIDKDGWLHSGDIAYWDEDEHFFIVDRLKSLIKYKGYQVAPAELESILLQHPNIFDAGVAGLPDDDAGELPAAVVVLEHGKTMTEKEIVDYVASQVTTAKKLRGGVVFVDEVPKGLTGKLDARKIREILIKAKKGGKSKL
#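 Biochemical qHTS of compounds, final roughly 60 µM downward over six points, against 10 nM purified firefly luciferase using Km concentrations of substrates (10 uM D-luciferin, 10 uM ATP) in Tris acetate pH 7.5 buffer; luminescence output.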
# ELG1 genotoxic: qHTS screen for small molecules that induce genotoxicity in human embryonic kidney (HEK293T) cells expressing luciferase-tagged ELG1; HEK293T ELG1-luciferase reporter, luminescence, 16 h; Potency, µM (series often up to 46 µM), inactives show at the highest dose activity change, positive = activation, hits mostly activators; AID 504466, 2011; 330,000 compounds, 1.3% hits; note: % of control where 0% means no effect; nearly all actives have a fitted effect of over 60% in size
#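 HEK293T cells expressing luciferase-tagged ELG1 were exposed to compound or DMSO vehicle for 16 hr at 37 °C and 5% CO2. Luciferase activity was then measured with ONE-Glo after 30 min at room temperature.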
# Rab9 promoter act: qHTS Assay for Rab9 Promoter Activators. Huh7 Rab9 promoter-luciferase reporter, luminescence, 24 h. Potency, µM (top dose mostly 9.22 µM), inactives show top-dose activation, negative = inhibition, hits mostly activators. 320,000 compounds, 2.8% hits; note: % of control where 0% means no effect; nearly all actives have a fitted effect of over 60% in size
#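 Cell-based reporter: Huh7 stable for Rab9 promoter-driven luciferase, plated in reduced-serum medium with 10% FBS at 1500 cells/well, compound-treated 24 h at 37 °C, luminescence read after 10 min reagent.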
# NPC1 prom act: qHTS Assay for NPC1 Promoter Activators; Huh7 NPC1 promoter luciferase reporter, 24 h; Potency, µM (top dose mostly 9.22 µM), for inactives: at the top dose activation, usual class: activators; 320,000 compounds, 2.4% hits; AID 485313, 2010; note: % of control where 0% means no effect; nearly all actives have a fitted effect of over 60% in size
#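 Compounds in DMSO were transferred onto Huh7 NPC1-luciferase reporter cells pre-incubated 2 h; after 24 h at 37 °C, Amplite reagent was dispensed and luminescence recorded 10 min later.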
# ELG1 DNA repair: qHTS screen for small molecules that inhibit ELG1-dependent DNA repair in human embryonic kidney (HEK293T) cells expressing luciferase-tagged ELG1; AID 504467, 2011; Potency, µM (top dose mostly 46.1 µM), inactives show at the highest dose activity change, negative = inhibition, hits mostly inhibitors; HEK293T ELG1-luciferase reporter, luminescence, 16 h; DNA damage induced by 5-fluorouridine; 330,000 compounds, 2.3% hits; note: % is set by controls: 0 for no effect and ±100 for the full control effect; nearly all actives have a fitted effect of over 55% in size
#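 5-Fluorouridine DNA damage + compound/DMSO, 2,000 cells/well, 16 h, 37 °C/5% CO2. ONE-Glo, 30 min RT, luminescence. Readout = decrease in reporter signal.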
# SMN2 splice up: qHTS Assay for Enhancers of SMN2 Splice Variant Expression; HEK293 SMN2-luciferase splicing reporter, luminescence, 30-36 h; Potency, µM (titrated, usually from 46.1 µM), for inactives: at the top dose activity change, positive = activation, actives largely listed as activators; 210,000 compounds, 2.8% hits; AID 1458, 2008; note: % of control where 0% means no effect; nearly all actives have a fitted effect of over 55% in size
#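 HEK293 cells carry an SMN2 […]–luciferase reporter in which exon 7 inclusion puts luciferase in frame. Cells were plated 10-12 h before compound addition, then incubated 30-36 h at 37C. ONE-Glo luminescence was read; sodium butyrate at 4.5 mM final served as control.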
# An asterisk follows results filed as active; u = inconclusive; x = not tested or not shown; [ ] = another dose, or the depositor's remark. Most compounds without a hit are left out; they make up all but 9.2% or so of the library. Calls come from the whole dose curve; as a rule, active = well fitted curve in the direction sought with a large enough effect; inconclusive = small, poorly fitted or top-dose-only effect, or another doubt; inactive = no such curve, though single readings can be large; an effect the other way counts as inactive or inconclusive. Potency is the fitted concentration of half-maximal effect.
SMILES,FLuc modulator,ELG1 genotoxic,Rab9 promoter act,NPC1 prom act,ELG1 DNA repair,SMN2 splice up
CCC(C)(C)n1nnnc1C(c1ccccc1)N1CCN(Cc2ccccc2)CC1 (stereo not drawn),0.5%,-3.1%,-5.4%,-7.8%,8.3%,x
COc1ccc(/C=C/C(=O)OCC(=O)Nc2cc3oc4ccccc4c3cc2OC)cc1,2.9%,4.4%,-6.4%,-4.4%,15.9%,-1.4%
Cc1cccc(C(=O)NN/C=C/C(=O)c2ccccc2)c1,-18.0%,1.9%,-3.5%,-4.4%,8.1%,x
O=C(CSc1nc(=O)[nH]c2c1CCC2)NCc1ccc(F)cc1,2.5%,x,x,x,x,x
CC1=CC(=O)C2=C(C)CC[C@@H]3[C@@H](OC(=O)[C@H]3C)[C@H]12,x,x,x,x,x,3.3%[20.6 µM]
Cc1ccc(CN2CCc3c(OCc4ccc(F)cc4)cccc3C2=O)cc1,-1.3%,1.1%,-15.6%,-11.3%,5.8µM*,-59.3%
O=C(CSc1cn(CCNC(=O)c2ccc3ccccc3c2)c2ccccc12)NCc1ccco1,-12.5%,u,0.0%,0.9%,23.1µM*,-95.0%
CCOC(=O)c1cc(-c2ccccc2C)nn1Cc1cc(CC)no1,16.9µM*,7.1%,26.1%,17.3%,u,x
O=C1Cc2ccccc2N1c1ccccc1,2.1%,-7.0%,4.2%,2.7%,4.0%,4.6%
COc1ccc(/C=N/NS(=O)(=O)c2ccccc2)cc1OC,-0.6%,-2.5%,-3.6%,-3.0%,18.3µM*,x
O=C(N/N=C/c1ccncc1)c1cc2ccccc2o1,21.3µM*,2.3%,-2.4%,-2.6%,-0.2%,13.9%
CC(C)Cn1c(-c2cccs2)nc2ccccc21,-9.3%,-11.1%,-2.2%,-2.3%,u,4.9%
O=C(OCc1nc2ccccc2s1)C1CCN(C2=NS(=O)(=O)c3ccccc32)CC1,10.7µM*,u,u,7.1%,u,17.6%
O=C(CSc1nnc(Cn2nnc3ccccc32)o1)N(Cc1ccc(F)cc1)c1ccccc1,6.8%,-4.3%,-19.3%,-24.1%,-1.0%,x
Cc1ccc(NC(=O)c2ccccc2OCC(=O)c2ccccc2)cc1,13.5µM*,13.0%,-0.4%,-0.2%,-7.3%,23.7%
CCOc1ccc2nc(N=NC3=C(O)CC(C)(C)CC3=O)sc2c1,u,-3.3%,-34.9%,17.5%,u,-61.8%
CCOc1ccc2[nH]c3c(NCCc4ccc(OC)c(OC)c4)ncnc3c2c1,-13.1%,-17.9%,-2.7%,0.5%,20.6µM*,x
O=C(Nc1cccc(-c2nc3cccnc3s2)c1)c1cccnc1Cl,16.9µM*,-7.4%,22.8%,22.0%,u,x
Cc1ccnc(NC(=O)c2cnc(Cl)c(Cl)c2)c1,16.9µM*,u,9.6%,-5.3%,11.2%,x
CC(C)[C@@H](CC(=O)N[C@@H]1CCCC[C@H]1C(=O)N[C@H](CC(=O)N[C@@H](CCC(=O)O)CC(=O)O)Cc1c[nH]c2ccccc12)NC(=O)C[C@H](CO)NC(=O)[C@@H]1CNCC[C@H]1N,x,x,x,x,x,10.1%
Cc1ccc(NC(=O)c2ncn[nH]2)cc1,16.9µM*,8.3%,2.2%,10.1%,u,14.8%
O=C(c1cn[nH]c1)c1cc(F)ccc1O,1.9%,-13.6%,-9.1%,-3.7%,20.6µM*,-16.0%
O=C(N/N=C/c1cccs1)c1cccc2cc[nH]c12,23.9µM*,-8.2%,u,u,-3.6%,-18.5%
CN(C)c1ccc(C(=O)OCC(=O)NCCC2=CCCCC2)cc1,-9.1%,-4.2%,11.9%,-2.4%,8.1%,-1.8%
O=C(CSc1ccc2ccccc2n1)c1ccc2c(c1)OCO2,u,20.6µM*,15.9%,15.8%,u,-42.0%
SMILES,FLuc modulator,ELG1 genotoxic,Rab9 promoter act,NPC1 prom act,ELG1 DNA repair,SMN2 splice up
Cc1cc(/C=N/NC(=O)c2cc3ccccc3o2)c(C)n1C,21.3µM*,-5.6%,-0.7%,-1.9%,u,x
CCOc1cc(/C=N/NC(=O)Nc2ccccc2)ccc1O,9.53µM*,u,u,13.9%,u,x
COc1cccc(CNC(=O)CCn2ccc3cc(S(=O)(=O)N4CCCC4)ccc32)c1,-1.2%,-2.1%,-2.4%,-4.7%,4.3%,x
O=C(c1cccc(F)c1)N1CCN(C(=O)c2cc(-c3ccc(Cl)cc3Cl)on2)CC1,10.7µM*,-5.2%,-3.1%,0.5%,u,x
Cc1ccccc1-c1nnc(-c2ccccc2)o1,6.75µM*,9.2µM*,3.16µM*,u,u,12.6µM*
Cc1c(C(=O)NC2CCCCC2C)oc2ccccc12 (stereo not drawn),13.5µM*,-17.4%,5.1%,-0.7%,u,x
COC(=O)c1cc(C(=O)NCCN2C(=O)S/C(=C\c3cccs3)C2=O)cc([N+](=O)[O-])c1,3.6%,-3.2%,2.8%,-3.4%,-24.5%,-30.1%
Cc1cccc(-c2nc3c4ccccc4nc(NCc4ccccc4Cl)n3n2)c1,u,x,x,x,x,29.4%
Cc1ccc(C)c(C(=O)O/N=C(\N)c2ccc(Br)cc2)c1,15.1µM*,u,27.3%,u,u,u
CCc1cc(C(=O)NNC(=S)Nc2ccccc2C)cs1,6.75µM*,u,2.82µM*,3.55µM*,u,14.1µM*
CCCc1c(C)c2ccc(OCC(C)=O)cc2oc1=O,u,u,u,u,u,22.6%
O=C(NC(CC(=O)N1CCN(c2ccc([N+](=O)[O-])cc2)CC1)c1ccccc1)c1ccccc1Cl (stereo not drawn),2.9%,-2.9%,-2.1%,-0.9%,u,-57.6%
CNC(=O)COC(=O)c1ccc(Cl)c(S(N)(=O)=O)c1,3.9%,0.7%,-7.5%,-6.1%,21.8%,x
COc1ccc(NC(=O)CCSc2ccc(F)cc2)cc1,15.1µM*,u,3.55µM*,u,u,x
O=C(N/N=C/c1cccs1)c1ccc2ccccc2c1,10.7µM*,16.0%,u,0.6%,u,x
O=C(NCc1ccc(Cl)cc1)c1ccc(CSc2nc3ccncc3[nH]2)cc1,-11.2%,-9.1%,-1.4%,0.7%,u,x
CC(NC(=O)c1cc(COc2ccccc2)on1)c1nccs1 (stereo not drawn),4.78µM*,8.2µM*,1.41µM*,1.41µM*,u,x
CN(C)c1ccc(N=Nc2ccccc2Br)cc1,0.19µM*,u,6.31µM*,3.55µM*,u,x
CCCC(=O)C1=C(O)C(c2cccc(Oc3ccccc3)c2)CCC1=O (stereo not drawn),u,-4.9%,-1.3%,-6.1%,18.3µM*,-25.4%
Cc1ccc(C)c(N2CCN(C(=O)CCS(=O)(=O)c3ccc4c(c3)CC(=O)N4C)CC2)c1,-7.2%,x,x,x,x,x
COc1cc(C=O)ccc1OCC(=O)Nc1ccc2c(c1)OCO2,u,-0.8%,10.4%,6.4%,-5.5%,x
Cc1c(N=Cc2c(O)n(C)c(=O)c3ccccc23)c(=O)n(-c2ccccc2)n1C,-0.3%,-2.6%,-1.5%,-3.7%,-12.1%,-7.1%

# Source: PubChem BioAssay
